Rows were chosen to be rich in hits. Some 3.4% of all compounds tested hit in one or more screens of this group.
FBW7 activator = human FBW7 E3 ligase activation, primary screen | Q969H0 | AlphaScreen FBW7–phospho-cyclin E peptide binding, activator screen | normalized activity (activation), % at 26.1 µM | 0.13% of 650,000 active | AID 1259310; in the data active means normalized activity above about 1.9%;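 further: purified mutant Fbw7 with reduced substrate affinity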
GPR151 activ = human GPR151 activation | AID 1508602 | PathHunter beta-arrestin GPR151 cells, luminescence | activation, % at 11.2 µM | 1% of 650,000 active; in the data active means activation above about 4.9%
MITF inh = blocks human microphthalmia-associated transcription factor; inhibition, % at 2.6 µM; 0.91% of 650,000 active; AID 1259374; O75030; AlphaScreen MITF homodimerization, bead proximity signal; in the data active means inhibition above about 50%
TEAD-YAP block = TEAD-YAP interaction inhibition; HEK-TIYL cells, TEAD-Gal4/YAP UAS-luciferase luminescence; 1.4% of 640,000 active; inhibition, % at 9.12 µM; in the data active means inhibition above about 32%
GPR151 conf act = human GPR151 activation, confirmation screen; activation, % at 11.2 µM; 6,700 tested, under 10 active; shares compounds with GPR151 activ; GPR151 PathHunter beta-arrestin cells, luminescence, 90 min; % of EA-reagent control over plate median;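 active means mean percent activation across replicates above the confirmation screen cutoff of 4.91%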
GPR119 counter = counter-screen for GPR151 activators: effect on human GPR119 | shares compounds with GPR151 activ | GPR119 PathHunter beta-arrestin cells, luminescence, 90 min; 0 = compound-well median, 100 = enzyme-acceptor control | activation, % at 11.2 µM | 0.3% of 6,700 active | AID 1508611;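 active means mean percent activation in the counterscreen above 29.09%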;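 further: counterscreen on off-target GPR119 to flag nonselective hits from the GPR151 activator screen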
Target sequence (Q8TDV5 whole entry, looked up): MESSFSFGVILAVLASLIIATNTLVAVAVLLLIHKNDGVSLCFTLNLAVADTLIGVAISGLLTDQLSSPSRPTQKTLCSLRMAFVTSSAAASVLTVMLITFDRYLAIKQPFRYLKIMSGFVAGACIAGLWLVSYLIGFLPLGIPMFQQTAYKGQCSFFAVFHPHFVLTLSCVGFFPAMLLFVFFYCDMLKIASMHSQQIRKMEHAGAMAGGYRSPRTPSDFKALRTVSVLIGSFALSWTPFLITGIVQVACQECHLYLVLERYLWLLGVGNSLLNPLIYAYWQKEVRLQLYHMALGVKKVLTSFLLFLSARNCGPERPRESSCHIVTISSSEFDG
Large screens that a line does not name were inactive (follow-up assays come after a bar, where shown); ! = repeats disagree.

COc1ccc(S(=O)(=O)Nc2cccc(Br)c2)cc1C	GPR151 activ 13.5 | GPR151 conf act inactive | GPR119 counter inactive
C/C(=N\Nc1ccccc1)c1no[n+]([O-])c1C	GPR151 activ 6.1 | GPR151 conf act inactive | GPR119 counter inactive
Cc1nc(CCNC(=O)CC2C(=O)NCCN2Cc2ccccc2F)sc1C (stereo unspecified)	none
CCC(C)c1ccccc1OCC(O)CN1CCCCC1 (stereo unspecified)	none
CC(C)CNC(=O)c1ccc2c(c1)CC(c1nc3ncc(-c4ccnc(N)n4)cc3[nH]1)CO2 (stereo unspecified)	none
Cc1cccc(NC(=O)c2ccc(-c3cccc([N+](=O)[O-])c3)o2)n1	none
O=C(NC1CC1)c1ccc(-c2ncc(C(=O)NCc3ccccc3)s2)cc1	none
O=C(Nc1ccc(N2CCOCC2)cc1)C1CCN(c2ccc(Cl)nn2)CC1	GPR151 activ 6.0 | GPR151 conf act inactive | GPR119 counter inactive
COC(=O)CN/N=C/c1ccc([N+](=O)[O-])cc1[N+](=O)[O-]	GPR151 activ 7.6 | GPR151 conf act inactive | GPR119 counter inactive
O=C(NCCCN1CCN(c2ccccc2)CC1)c1ccccc1	none
NS(=O)(=O)c1ccc(NC(=S)NC(=O)C(c2ccccc2)c2ccccc2)cc1	GPR151 activ 5.4 | GPR151 conf act inactive | GPR119 counter inactive
CN1CCN(CCCOc2ncc(Nc3ncc(-c4ccc(C(F)(F)F)c(F)c4)nc3C(N)=O)cn2)CC1	GPR151 activ 6.9 (no result: FBW7 activator, MITF inh, TEAD-YAP block) | GPR151 conf act inactive | GPR119 counter inactive
CC/C(C)=C(\C#N)c1nc2ccccc2[nH]1	GPR151 activ 5.7 | GPR151 conf act inactive | GPR119 counter inactive
COc1ccc2ccccc2c1/C=C1/SC(=S)NC1=O	none
Nc1c(C(=O)Nc2ccc(Br)cc2)nnn1Cc1cccc(Cl)c1	none
CNC(=S)Nc1cc(S(=O)(=O)c2ccccc2)ccc1OC	none
Cc1ccccc1C(=O)NC1(C(F)(F)F)N=C2SCCN2C1=O (stereo unspecified)	none
Cc1nc2ccccn2c1C(=O)NCCCN1CCOCC1	GPR151 activ 4.9 | GPR151 conf act inactive | GPR119 counter inactive
c1ccc(Oc2ccccc2-c2cnc3c(NCCc4ccccn4)nccn23)cc1	none
O=C(c1nc2sccn2c1CNCC(c1cccnc1)N1CCOCC1)N1CCCC1 (stereo unspecified)	GPR151 activ 9.8 | GPR151 conf act inactive | GPR119 counter inactive
CCCN(Cc1cccs1)C(=O)NCc1ccccc1	GPR151 activ 8.1 | GPR151 conf act inactive | GPR119 counter inactive
CCOc1cc(C(=O)O)cc(I)c1OCc1ccccc1	GPR151 activ 9.2 | GPR151 conf act inactive | GPR119 counter inactive
Cc1ccc2onc(CNC(=O)N3CCCC3)c2c1	none
COc1ccc(Cn2c(-c3nonc3N)nc3ccccc32)cc1	none
Cc1cc(Oc2cc(C#N)c(C#N)cc2[N+](=O)[O-])cc(C)c1Cl	none
CCN(CC)CCN(C)Cc1ccccc1C	GPR151 activ 5.0 | GPR151 conf act inactive | GPR119 counter inactive
O=C(CCC1CCCC1)Nc1ccc(F)c(F)c1	none
O=S(=O)(Nc1ccc(Cl)cc1F)c1cnc[nH]1	GPR151 activ 11 | GPR151 conf act inactive | GPR119 counter inactive
N#Cc1ccccc1OCC(=O)N=Nc1c(O)[nH]c2ccc([N+](=O)[O-])cc12	none
CCOC(=O)c1sc(NC(=O)C2CC2)nc1C	GPR151 activ 13 | GPR151 conf act inactive | GPR119 counter inactive
Cc1cccc(-c2nc(CCNC(=O)Cc3ccccc3)cs2)c1	GPR151 activ 5.8 | GPR151 conf act inactive | GPR119 counter inactive
CC(NC(=O)COc1ccccc1)c1nnc2n1CCN(Cc1ccoc1)CC2 (stereo unspecified)	none
CSc1nnc(C)c(=O)n1COC(=O)c1cc2ccccc2o1	GPR151 activ 7.5 | GPR151 conf act inactive | GPR119 counter inactive
Cc1nc(C)c(-c2csc(Nc3ccc(F)cc3)n2)s1	none
CCn1cc(CN2CCCC(CNC(=O)c3ccc(-c4ccccc4)cc3)C2)cn1 (stereo unspecified)	GPR151 activ 6.0 | GPR151 conf act inactive | GPR119 counter inactive
COc1ccc(CCNC(=O)c2cncc(-c3ccc(N4CCOCC4)nc3)c2)cc1	none
NS(=O)(=O)c1ccc(NC(=O)c2ccc([N+](=O)[O-])cc2Cl)cc1	none
Cn1nccc1Nc1cc(C(=O)NCCOc2ccccc2)c2ccccc2n1	GPR151 activ 5.3 | GPR151 conf act inactive | GPR119 counter inactive
CCOC(=O)c1c(NC(=O)c2cnn3c(C(F)(F)F)cc(-c4ccc(C)cc4)nc23)sc2c1CCCC2	none
COc1ccccc1CNC(=O)COc1ccccc1	none
Cc1ccc(NC(=O)/C(=C\c2ccc([N+](=O)[O-])o2)NC(=O)c2ccc(Cl)cc2)cc1	none
COc1cc(/C=c2\sc3nc(-c4ccncc4)nn3c2=O)ccc1OC(C)=O	GPR151 activ 4.9 | GPR151 conf act inactive | GPR119 counter inactive
Nc1ccc(NS(=O)(=O)c2ccc3c(c2)OCCCO3)cc1	GPR151 activ 6.5 | GPR151 conf act inactive | GPR119 counter inactive
CC1=C(C(=O)OCCc2ccccc2)C(c2ccc(C)s2)NC(=O)N1 (stereo unspecified)	GPR151 activ 5.1 | GPR151 conf act inactive | GPR119 counter inactive
NC1CCC(NC(=O)c2cccc(-n3cc(NC(=O)Cc4ccccc4)cn3)c2)CC1 (stereo unspecified)	none
Nc1c(C(=O)Nc2ccc3c(c2)OCCO3)sc2nc(-c3cccs3)ccc12	GPR151 activ 6.3 | GPR151 conf act inactive | GPR119 counter inactive
COCC(=O)NCC1CCC2(CCN(C/C(C)=C/c3ccccc3)CC2)O1 (stereo unspecified)	GPR151 activ 5.1 | GPR151 conf act inactive | GPR119 counter inactive
CCCC(=O)n1nc(NCc2ccccc2)nc1NCc1ccccc1	GPR151 activ 6.9 | GPR151 conf act inactive | GPR119 counter inactive
Cc1cccc(Nc2nc3nonc3n3cnnc23)c1C	GPR151 activ 5.8 | GPR151 conf act inactive | GPR119 counter inactive
COc1ccc(/C=C2/N=C(c3ccc4c(c3)OCO4)OC2=O)cc1OC(C)=O	none
CCOc1cc2oc(=O)cc(CC)c2cc1Cl	none
Cc1nc(SCC(=O)NNC(=O)c2cccs2)n[nH]1	GPR151 activ 5.8 | GPR151 conf act inactive | GPR119 counter inactive

Bioassay records (PubChem)
